# Screening results as filed in PubChem.
# Cy5 interf NS3h = enhances or quenches Cy5 fluorescence in NS3h assay. hit rate 6% among 16,000. Cy5-dT15 DNA with NS3h, fluorescence interference; actives lie on both sides; signal over control mean, under 1 quenches. fluorescence interference ratio at 100 µM. AID 720488;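 active = compound fluorescence over control fluorescence at most 0.8, a quencher, or at least a set upper limit, an enhancer; inactive = ratio between 0.8 and the set upper limit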
# HCV NS3h FP = blocks HCV NS3 helicase binding to DNA | NS3h Cy5-dT15 DNA binding, fluorescence polarization | inhibition, % at 100 µM | hit rate 1.6% among 16,000;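 active = inhibition above the average over every tested compound plus 3 SD, cut at about 40% in these data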
# An asterisk follows results filed as active. The list is not random: actives were taken first. Their share in the collection is about 6.9%.
SMILES,Cy5 interf NS3h,HCV NS3h FP
CC1CCN(S(=O)(=O)c2ccc(NC(=O)c3ccc([N+](=O)[O-])cc3)cc2)CC1,0.99,-4
Cc1c(Br)c([N+](=O)[O-])nn1CC(=O)N1CCc2ccccc2C1,0.56*,12
COCCNC(=O)c1ccc([N+](=O)[O-])cc1,0.72*,4
NC(=O)c1ccc(NC(=O)CCC(=O)O)cc1,1.1,1
CN(C)c1ccc(/C=C2\C(=O)Oc3ccccc3C2=O)cc1,1.1,26
O=C(NCCOc1ccccc1F)c1ccc(Br)cc1,1,2
C=CCOc1c(I)cc(C=C2C(=O)NC(=S)NC2=O)cc1OCC,0.71*,22
Cc1cc([N+](=O)[O-])ccc1-c1ccc(C(=O)Nc2ccc(-c3nc4ccccc4o3)c(O)c2)o1,0.61*,-47
Cc1cc(Nc2ccc(C)c(Cl)c2)n2ncnc2n1,0.74*,15
CCO/C(C)=C1\C(=O)N(c2nc3ccccc3s2)N=C1C(F)(F)F,1.1,1
O=C(NC(=S)Nc1cccc(NC(=O)c2ccco2)c1)c1ccco1,0.86,42*
CCC1=NN(C(=O)c2cccc(O)c2)C(O)(c2ccncc2)C1 (configuration not stated),1,-4
OC(CNc1ccc(F)cc1)COc1ccc(OCC(O)CNc2ccc(F)cc2)cc1 (configuration not stated),0.85,18
Cc1ccc(-n2c(=O)c3cc4c(=O)n(-c5ccc(C)c(C)c5)c(=O)c4c(C(=O)c4ccccc4)c3c2=O)cc1C,1.1,10
COC(=O)/C=C1\Nc2cc([N+](=O)[O-])ccc2NC1=O,0.72*,12
Cc1ccc(N2C(=O)C(Cl)=C(N3CCN(c4ccccc4)CC3)C2=O)c(C)c1,1.1,14
Cn1cnc2cc(Nc3nnc(-c4ccccc4)c4ccccc34)ccc21,1,-4
Cc1nc(-c2ccccc2)nc2[nH]ccc(=O)c12,0.8*,4
CC(Sc1ccc(Cl)cc1)C(=O)NC(C)c1ccccc1 (configuration not stated),0.86,10
Cc1cccc(OCCNc2cc(Cl)ccc2[N+](=O)[O-])c1,0.82,14
O=C(c1ccccc1O)N1N=C(c2ccc(F)cc2)CC1(O)C(F)(F)F (configuration not stated),0.97,7
CCOc1ccccc1NC(=O)CN(c1cccc([N+](=O)[O-])c1)S(=O)(=O)c1ccccc1,0.84,16
COc1ccc(C2NC(=O)NC(c3ccccc3)=C2c2ccc3ccccc3n2)cc1OC (configuration not stated),1,11
COc1cc(/C=C2/SC(=S)N(C)C2=O)cc(Br)c1OCc1ccc(F)cc1,1,-3
O=C1c2cc(S(=O)(=O)NCCCO)ccc2-c2ccc(S(=O)(=O)NCCCO)cc21,0.63*,-5
SMILES,Cy5 interf NS3h,HCV NS3h FP
O=C(CCN1C(=O)c2ccccc2C1=O)Nc1ccccc1C(=O)N1CCOCC1,0.98,9
CCOc1ccc(-c2cc(C)n3nc(C(=O)N(C)Cc4ccccc4)cc3n2)cc1,0.97,23
Cc1cccc(C(=O)Oc2ccc(/C=C3/SC(=S)N(c4ccccc4)C3=O)cc2)c1,1.1,4
O=C1c2ccccc2C(=O)N1N1C(=O)c2cccc([N+](=O)[O-])c2C1=O,1,2
Cc1ccc([N+](=O)[O-])cc1NC(=O)COc1ccc(C(C)(C)C)cc1,0.97,8
COc1cc(OC)cc(C(=O)N2CCN(C3CCC(c4ccccc4)CC3)CC2)c1 (configuration not stated),0.82,13
O=C1CC(c2ccccc2)CC2=C1C(c1cccc([N+](=O)[O-])c1)Nc1ccc(C(=O)c3ccccc3)cc1N2 (configuration not stated),0.69*,14
O=C(NNC(=O)c1ccc(Oc2ccc(C(=O)NNC(=O)c3ccncc3)cc2)cc1)c1ccncc1,1,-17
COc1ccc(NC(=O)CN(c2cccc([N+](=O)[O-])c2)S(=O)(=O)c2ccccc2)cc1OC,0.9,12
Cc1cc([N+](=O)[O-])ccc1-c1ccc(C(=O)Nc2ccccc2O)o1,0.9,4
O=C(CSc1nc2ccc([N+](=O)[O-])cc2[nH]1)c1ccc(Br)cc1,0.61*,24
C=CCc1cccc2cc(C(=O)NCCc3ccccc3)c(=O)oc12,0.91,18
COc1ccc2ccccc2c1C1NC(=S)NC(C)=C1C(=O)Nc1cccc(Cl)c1 (configuration not stated),0.93,7
Cc1ccc(NC(=O)c2ccc(OCc3ccccc3)cc2)c([N+](=O)[O-])c1,1,16
O=C1C2C3C=CC(C3)C2C(=O)N1c1ccc([N+](=O)[O-])cc1Br (configuration not stated),0.99,4
Cc1cc(=O)n2c([nH]c3ccccc32)c1C(=O)O,0.79*,30
CCc1cc2c(=O)c(-c3nc4ccccc4s3)coc2cc1OS(C)(=O)=O,0.97,10
COc1ccc(NC(=O)/C(C#N)=C/c2cc(C)n(-c3cccc([N+](=O)[O-])c3)c2C)cc1,1,14
COC(=O)C1=C(C)N(c2ccc(C)cc2)/C(=C\c2ccc(OCC(=O)Nc3ccccc3)cc2)C1=O,1.1,2
Cc1ccc(N2C(=O)CC(N3CCSCC3)C2=O)cc1 (configuration not stated),0.91,27
O=C(NCCN1CCOCC1)c1cnn2c1NC(c1ccco1)CC2C(F)(F)F (configuration not stated),1,0
C=CCNC(=O)CN(c1cc(Cl)cc(Cl)c1)S(C)(=O)=O,1.2*,5
CC(=O)N1C(=O)/C(=C/C(=O)c2ccccc2)c2ccccc21,0.79*,9
CCOc1cc(OCC)cc(C(=O)Nc2ccc(Cl)c(Cl)c2)c1,1,17
CC(=O)Nc1ccccc1NC(=O)c1ccc(Br)cc1,1.2*,9
SMILES,Cy5 interf NS3h,HCV NS3h FP
FC(F)(F)c1cccc(Nc2nc(-c3ccncc3)nc3ccccc23)c1,1.1,-15
COc1cc(/C=C2/SC(=S)N(CCC(=O)Nc3ccc(C(C)=O)cc3)C2=O)cc(OC)c1OC,0.63*,-28
Fc1ccc(CN2CCN(Cc3cccnc3)CC2)cc1,1,-8
CC(=O)N=C1SC2CS(=O)(=O)CC2N1c1c(Cl)cccc1Cl (configuration not stated),1.3*,12
COc1ccccc1/C=c1/sc2nc3c(Br)c(C)c(C)cc3n2c1=O,1,4
CC(=O)c1cccc(N2C(=O)c3ccc(Oc4ccc([N+](=O)[O-])cc4)cc3C2=O)c1,1.1,17
O=C(/C=C/c1ccccc1Cl)Nc1ccccc1[N+](=O)[O-],1.1,41*
O=c1nc(SCc2ccccc2Cl)sc2ccccc12,1,7
Cc1ccccc1C(=O)Nc1cccc(NC(=O)c2ccc(Cl)c([N+](=O)[O-])c2)c1,0.71*,20
Cc1ccc(/C(N)=N\OC(=O)c2cccc(F)c2)cc1,1,8
CCOC(=O)c1c(NC(=S)NC(=O)c2ccc(OC)cc2)sc2c1CCC(C)C2 (configuration not stated),1,5
COc1ccc(/C=N\n2cnnc2)cc1CSc1ccccn1,1,5
CCOc1ccc(C(=O)Nc2cccc([N+](=O)[O-])c2)cc1Cl,0.57*,2
CCN1C(=O)/C(=C\c2cccc(C(F)(F)F)c2)SC1=S,0.71*,10
NC(=O)C1CCN(C(=O)c2cccc(F)c2)CC1,1.1,-1
O=C1C(c2ccccc2)=NOC12CCCC2,1,-2
COc1ccc(/C=C/C(=O)N2CCC(C)CC2)cc1Br,0.62*,10
O=C(NC(=S)Nc1ccc2oc(-c3cc(I)ccc3Cl)nc2c1)c1ccco1,1.1,-19
